Measured values: PubChem BioAssay
Several values for one entry are separate records, joined by “and”; a condition that tells them apart may be missing. Equal values may be shown once. Activity calls are given as the source filed them.

Columns and labels:
[1] = tested on: PRMT1 (protein arginine N-methyltransferase 1); test: small molecules binding arginine methyltransferase PRMT1 – biochemical, small-molecule microarray, 635 nm fluorescence, primary screen (AID 1088); conditions: higher = more signal;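 further: binding of Prmt1 protein to compounds spotted on small-molecule microarray slides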
[2] = growth effects on S. cerevisiae YJM789 – YJM789 clinical isolate, OD600, 24 h, basal, primary screen (AID 1089); conditions: higher = more signal, called active from +8 up or from −8 down;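 further: growth of clinical yeast isolate S. cerevisiae YJM 789 seeded 1000 cells per well; test concentration not given here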
[3] = S. pombe growth modifiers, basal conditions – strain 972, OD600, 24 h, no modulator, primary screen (AID 1090);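 further: basal condition with compound alone and no growth modifier present; test concentration not given here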; conditions: S. pombe 972 growth, higher = more signal, called active from +8 up or from −8 down
[4] = budding yeast growth modifiers under rapamycin – strain BY4716, OD600, 96 h, primary screen (AID 1091); further: test concentration not given here; conditions: S. cerevisiae BY4716 + rapamycin, higher = more signal, called active from +8 up or from −8 down
[5] = target: Torsin-1A-interacting protein 2 (Homo sapiens) (UniProt Q8NFQ8); test: small molecules binding lysate-expressed LULL1 – cell lysate, human LULL1 lysate, 635/667 nm fluorescence, primary screen (AID 1092); conditions: small-molecule microarray, hLULL1 lysate binding, 635 nm fluorescence; higher = more signal;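 further: probe is lysate of COS7 cells overexpressing human LULL1; score merges per-feature 667 nm fluorescence with signal-to-noise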
Chain of Torsin-1A-interacting protein 2 (Homo sapiens) (Q8NFQ8 whole entry, looked up): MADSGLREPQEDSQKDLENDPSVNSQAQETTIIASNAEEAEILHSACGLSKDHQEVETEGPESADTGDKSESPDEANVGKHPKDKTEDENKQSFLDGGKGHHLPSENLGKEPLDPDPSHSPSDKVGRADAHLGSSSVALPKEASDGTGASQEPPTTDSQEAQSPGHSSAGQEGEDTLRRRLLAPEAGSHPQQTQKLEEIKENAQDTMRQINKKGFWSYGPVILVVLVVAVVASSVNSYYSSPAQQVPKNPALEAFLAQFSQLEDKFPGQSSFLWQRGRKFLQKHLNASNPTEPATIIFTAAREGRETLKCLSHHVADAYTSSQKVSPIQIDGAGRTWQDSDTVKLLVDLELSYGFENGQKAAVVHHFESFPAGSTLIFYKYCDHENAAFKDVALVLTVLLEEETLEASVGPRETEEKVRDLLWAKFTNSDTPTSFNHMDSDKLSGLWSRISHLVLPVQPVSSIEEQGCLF

[6] = optical density change of DRC41 E. coli – strain DRC41, OD650, 24 h, E. coli filamentation project, primary screen (AID 1093);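 further: MC1000 strain lacking acrAB efflux and sulA so SOS filamentation is blocked; test concentration not given here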; conditions: E. coli DRC41 growth, higher = more signal, called active from +8 up or from −8 down
[7] = probe aLefty2 binding to arrayed compounds – biochemical, biotinylated probe, 635/667 nm fluorescence, primary screen (AID 1094); conditions: small-molecule microarray, higher = more signal;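 further: score merges spot fluorescence near 667 nm with spot signal-to-noise ratio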
[8] = tested on: Noggin (protein binding on small-molecule microarray); test: small molecules binding Noggin protein – biochemical, 635/667 nm fluorescence, primary screen (AID 1095); conditions: 635 nm fluorescence, higher = more signal;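 further: score merges 667 nm feature fluorescence with signal to noise over triplicate slides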
[9] = target: Neurogenic locus notch homolog protein 3 (Homo sapiens) (UniProt Q9UM47); test: small molecules binding NOTCH3 protein – biochemical, 635/667 nm fluorescence, primary screen (AID 1096); conditions: small-molecule microarray, 635 nm fluorescence, higher = more signal
Chain of Neurogenic locus notch homolog protein 3 (Homo sapiens) (Q9UM47 whole entry, looked up): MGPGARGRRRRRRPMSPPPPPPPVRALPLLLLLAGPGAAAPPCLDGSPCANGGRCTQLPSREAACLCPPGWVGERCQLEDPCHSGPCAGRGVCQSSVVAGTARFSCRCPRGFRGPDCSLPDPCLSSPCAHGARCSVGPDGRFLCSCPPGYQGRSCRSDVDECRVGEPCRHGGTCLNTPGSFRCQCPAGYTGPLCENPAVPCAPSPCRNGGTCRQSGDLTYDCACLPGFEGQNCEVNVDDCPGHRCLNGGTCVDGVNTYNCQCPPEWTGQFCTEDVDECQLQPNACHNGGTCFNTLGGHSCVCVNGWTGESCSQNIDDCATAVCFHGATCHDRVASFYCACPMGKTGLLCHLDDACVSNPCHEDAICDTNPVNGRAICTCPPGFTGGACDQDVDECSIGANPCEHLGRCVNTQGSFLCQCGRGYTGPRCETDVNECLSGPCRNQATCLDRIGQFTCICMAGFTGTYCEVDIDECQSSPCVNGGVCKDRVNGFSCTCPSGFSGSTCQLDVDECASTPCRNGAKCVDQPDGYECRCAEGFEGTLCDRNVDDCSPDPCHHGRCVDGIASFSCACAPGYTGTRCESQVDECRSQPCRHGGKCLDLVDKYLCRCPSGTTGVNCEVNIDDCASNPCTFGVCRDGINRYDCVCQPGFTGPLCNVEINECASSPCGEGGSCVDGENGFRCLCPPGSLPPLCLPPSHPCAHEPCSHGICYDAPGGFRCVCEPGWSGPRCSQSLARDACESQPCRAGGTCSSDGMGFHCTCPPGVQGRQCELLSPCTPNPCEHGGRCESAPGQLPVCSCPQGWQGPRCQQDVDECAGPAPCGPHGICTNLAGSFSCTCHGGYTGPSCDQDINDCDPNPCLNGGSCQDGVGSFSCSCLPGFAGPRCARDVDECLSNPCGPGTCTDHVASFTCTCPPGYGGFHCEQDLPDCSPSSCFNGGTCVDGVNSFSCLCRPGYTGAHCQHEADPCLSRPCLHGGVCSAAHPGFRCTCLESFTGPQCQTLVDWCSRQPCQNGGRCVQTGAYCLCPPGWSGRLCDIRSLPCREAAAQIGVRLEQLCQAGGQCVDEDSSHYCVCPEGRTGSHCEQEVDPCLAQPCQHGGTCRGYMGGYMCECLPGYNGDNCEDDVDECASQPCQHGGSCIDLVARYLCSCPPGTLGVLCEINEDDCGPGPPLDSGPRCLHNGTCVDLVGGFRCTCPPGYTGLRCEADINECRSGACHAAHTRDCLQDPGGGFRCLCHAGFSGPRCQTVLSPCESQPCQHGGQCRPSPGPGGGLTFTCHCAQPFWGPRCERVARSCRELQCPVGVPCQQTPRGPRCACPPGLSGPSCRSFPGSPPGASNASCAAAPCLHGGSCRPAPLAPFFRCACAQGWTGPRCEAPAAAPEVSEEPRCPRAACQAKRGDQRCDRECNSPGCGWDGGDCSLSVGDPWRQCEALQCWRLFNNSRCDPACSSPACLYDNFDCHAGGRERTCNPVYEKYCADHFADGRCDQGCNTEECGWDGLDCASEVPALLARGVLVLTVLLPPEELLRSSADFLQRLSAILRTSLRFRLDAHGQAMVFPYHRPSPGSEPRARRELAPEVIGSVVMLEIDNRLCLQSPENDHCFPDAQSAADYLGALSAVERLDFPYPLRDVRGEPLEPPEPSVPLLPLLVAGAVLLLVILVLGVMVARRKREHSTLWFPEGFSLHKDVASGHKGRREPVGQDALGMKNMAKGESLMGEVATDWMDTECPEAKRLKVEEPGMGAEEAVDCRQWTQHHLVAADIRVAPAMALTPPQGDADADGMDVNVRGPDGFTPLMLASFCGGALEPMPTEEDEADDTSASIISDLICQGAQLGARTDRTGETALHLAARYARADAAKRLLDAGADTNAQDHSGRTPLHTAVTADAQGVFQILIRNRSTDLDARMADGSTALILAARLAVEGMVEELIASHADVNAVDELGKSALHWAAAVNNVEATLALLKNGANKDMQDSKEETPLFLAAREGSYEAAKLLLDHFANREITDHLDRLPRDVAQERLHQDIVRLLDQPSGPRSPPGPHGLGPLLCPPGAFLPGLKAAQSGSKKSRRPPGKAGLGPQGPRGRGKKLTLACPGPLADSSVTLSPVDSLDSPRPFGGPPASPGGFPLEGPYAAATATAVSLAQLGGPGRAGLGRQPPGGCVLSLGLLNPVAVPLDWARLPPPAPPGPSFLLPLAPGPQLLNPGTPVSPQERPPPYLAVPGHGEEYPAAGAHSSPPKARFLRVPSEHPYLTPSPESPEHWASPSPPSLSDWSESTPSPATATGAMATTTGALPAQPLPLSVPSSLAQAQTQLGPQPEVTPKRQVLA

[10] = probe aEGFR binding to arrayed compounds – biochemical, biotinylated probe, 635/667 nm fluorescence, primary screen (AID 1097); conditions: small-molecule microarray, higher = more signal;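 further: probe is a biotinylated anti-EGFR antibody binding compounds printed on slides; score combines fluorescence near 667 nm and signal to noise of each spot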
[11] = tested on: Plasmodium falciparum Sir2 (PF13_0152, Sir2A); test: Plasmodium falciparum Sir2A binding compounds – biochemical, small-molecule microarray, 635 nm fluorescence, primary screen (AID 1098); conditions: fluorescence 635 nm, higher = more signal;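 further: score merges spot fluorescence intensity with its signal-to-noise ratio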
[12] = probe aDKK1 binding to arrayed compounds – biochemical, biotinylated probe, 635/667 nm fluorescence, primary screen (AID 1099); conditions: small-molecule microarray, higher = more signal;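 further: score merges 667nm spot fluorescence with signal to noise across triplicate slides; reference of the scale not given here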
[13] = probe aCHRDL2 binding to arrayed compounds – biochemical, biotinylated probe, 635/667 nm fluorescence, primary screen (AID 1100); conditions: small-molecule microarray, higher = more signal
[14] = change in splice reporter luminescence, either direction, cell-based, HEK293, spliceosome inhibition project, primary screen (AID 1101); conditions: HEK293 splicing luciferase reporter, 24 h, higher = more signal, called active from +8 up or from −8 down;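 further: HEK293 cells carrying a splicing-competent luciferase reporter gene; test concentration not given here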
[15] = target: Fibroblast growth factor 10 (Homo sapiens) (UniProt O15520); test: compounds binding fibroblast growth factor 10 – biochemical, small-molecule microarray, 635 nm fluorescence, primary screen (AID 1102); conditions: FGF10 binding, fluorescence 635 nm, higher = more signal
Chain of Fibroblast growth factor 10 (Homo sapiens) (O15520 whole entry, looked up): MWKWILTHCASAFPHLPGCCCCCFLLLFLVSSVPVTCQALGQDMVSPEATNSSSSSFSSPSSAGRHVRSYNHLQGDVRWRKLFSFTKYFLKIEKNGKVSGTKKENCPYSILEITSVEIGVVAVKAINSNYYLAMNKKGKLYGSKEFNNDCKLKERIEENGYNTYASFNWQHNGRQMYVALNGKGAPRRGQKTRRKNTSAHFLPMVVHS

[16] = tested on: glycogen synthase kinase-3 (GSK3A per assay name; protocol says GSK3B); test: compounds binding glycogen synthase kinase-3 – biochemical, small-molecule microarray, 635 nm fluorescence, GSK3A, primary screen (AID 1103); conditions: fluorescence 635 nm, higher = more signal; further: the record names both GSK3A and GSK3B
[17] = target: Epidermal growth factor receptor (Homo sapiens) (UniProt P00533); test: compounds binding epidermal growth factor receptor – biochemical, small-molecule microarray, 635 nm fluorescence, primary screen (AID 1104); conditions: EGFR binding, higher = more signal;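 further: score merges 667 nm emission intensity with spot signal to noise over triplicate slides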
Chain of Epidermal growth factor receptor (Homo sapiens) (P00533 whole entry, looked up): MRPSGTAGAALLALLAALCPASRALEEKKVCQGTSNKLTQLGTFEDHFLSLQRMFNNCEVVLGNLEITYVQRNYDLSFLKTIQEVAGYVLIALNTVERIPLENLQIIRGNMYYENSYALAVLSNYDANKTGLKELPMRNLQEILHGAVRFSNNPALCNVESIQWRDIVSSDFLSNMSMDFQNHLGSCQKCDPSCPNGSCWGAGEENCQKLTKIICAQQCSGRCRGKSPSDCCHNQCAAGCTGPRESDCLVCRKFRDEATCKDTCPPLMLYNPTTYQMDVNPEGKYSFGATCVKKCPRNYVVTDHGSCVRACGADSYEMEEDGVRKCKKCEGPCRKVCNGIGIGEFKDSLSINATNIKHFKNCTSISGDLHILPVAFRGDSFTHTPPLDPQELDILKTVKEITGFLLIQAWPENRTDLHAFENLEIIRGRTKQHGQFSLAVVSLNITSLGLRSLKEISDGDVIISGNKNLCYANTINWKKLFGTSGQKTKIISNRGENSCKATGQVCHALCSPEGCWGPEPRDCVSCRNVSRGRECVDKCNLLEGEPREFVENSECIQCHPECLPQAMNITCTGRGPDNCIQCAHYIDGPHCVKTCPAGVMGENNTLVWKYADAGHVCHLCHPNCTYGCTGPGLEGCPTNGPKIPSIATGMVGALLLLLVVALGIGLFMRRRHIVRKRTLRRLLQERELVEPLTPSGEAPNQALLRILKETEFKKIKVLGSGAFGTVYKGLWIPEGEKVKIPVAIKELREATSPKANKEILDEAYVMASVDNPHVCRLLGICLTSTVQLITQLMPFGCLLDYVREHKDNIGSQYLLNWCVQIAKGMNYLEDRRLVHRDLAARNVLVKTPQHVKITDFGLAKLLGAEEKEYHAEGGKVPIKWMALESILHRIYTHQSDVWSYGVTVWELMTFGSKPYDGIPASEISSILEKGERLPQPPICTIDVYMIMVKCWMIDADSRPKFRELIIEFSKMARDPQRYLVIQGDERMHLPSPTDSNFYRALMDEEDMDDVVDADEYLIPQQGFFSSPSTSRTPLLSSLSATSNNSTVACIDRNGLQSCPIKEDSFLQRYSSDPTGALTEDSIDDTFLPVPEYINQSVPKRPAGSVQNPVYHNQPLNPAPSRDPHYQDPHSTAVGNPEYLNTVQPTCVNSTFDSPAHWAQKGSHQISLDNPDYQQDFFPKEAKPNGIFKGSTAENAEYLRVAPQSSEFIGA

[18] = target: Follistatin-related protein 3 (Homo sapiens) (UniProt O95633); test: compounds binding follistatin-related protein 3 – biochemical, small-molecule microarray, 635 nm fluorescence, primary screen (AID 1105); conditions: FSTL3 binding, higher = more signal;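 further: score merges emission near 667 nm and signal to noise per printed spot across three slides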
Chain of Follistatin-related protein 3 (Homo sapiens) (O95633 whole entry, looked up): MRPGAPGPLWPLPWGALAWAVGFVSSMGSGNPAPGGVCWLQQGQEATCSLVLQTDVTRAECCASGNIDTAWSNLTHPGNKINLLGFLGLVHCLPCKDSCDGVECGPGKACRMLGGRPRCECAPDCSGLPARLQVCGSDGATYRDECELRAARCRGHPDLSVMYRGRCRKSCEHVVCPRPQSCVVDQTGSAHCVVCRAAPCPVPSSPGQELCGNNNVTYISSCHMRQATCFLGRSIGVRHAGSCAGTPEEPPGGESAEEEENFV

[19] = target: Dickkopf-related protein 1 (Homo sapiens) (UniProt O94907); test: small molecules binding DKK1 protein – biochemical, small-molecule microarray, 635 nm fluorescence scan, primary screen (AID 1106); conditions: higher = more signal;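 further: score merges emission near 667 nm with signal to noise over three replicate slides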
Chain of Dickkopf-related protein 1 (Homo sapiens) (O94907 whole entry, looked up): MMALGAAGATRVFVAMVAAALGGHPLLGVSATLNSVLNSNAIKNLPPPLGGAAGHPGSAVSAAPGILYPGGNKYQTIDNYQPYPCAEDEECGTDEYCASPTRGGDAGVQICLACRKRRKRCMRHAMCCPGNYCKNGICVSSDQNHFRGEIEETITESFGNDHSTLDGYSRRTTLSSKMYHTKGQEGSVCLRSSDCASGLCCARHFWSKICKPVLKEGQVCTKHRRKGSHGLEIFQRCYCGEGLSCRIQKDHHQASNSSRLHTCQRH

[20] = tested on: Inhibin beta A chain (activin A); test: small molecules binding activin A – biochemical, small-molecule microarray, 635 nm fluorescence scan, primary screen (AID 1107); conditions: INHBA, higher = more signal;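 further: mouse activin A protein probed at 4.33 µg/mL on printed slides; score merges bound-protein fluorescence near 667 nm with spot signal-to-noise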

With `COC(=O)C1=C(C)N(Cc2ccccc2)[C@]23O[C@](C(=O)OC)(C(=O)N2[C@@H]1c1ccccc1)[C@H]1C(=O)N(C)C(=O)[C@H]13` the composite z-score [1] was 1.42 and 0.289, the z-score [2] was -0.458 (inactive) and -0.907 (inactive) and the z-score [3] was -0.0692 (inactive) and -1.06 (inactive). For the same compound, the z-score [4] was 0.609 (inactive) and -0.776 (inactive), the composite z-score [5] was 1.9 and 0.741 and the z-score [6] was 1.12 (inactive) and 0.684 (inactive). The composite z-score [7] was -0.0831 and -0.125, the composite z-score [8] was 1.35 and 0.752 and the composite z-score [9] was 0.877 and 0.903. The composite z-score [10] was -0.0967 and 0.128, the composite z-score [11] was 0.626 and 0.336 and the composite z-score [12] was 0.0479 and 0.177. For the same compound, the composite z-score [13] was -0.284 and -0.474, the z-score [14] was -1.03 (inactive) and -1.27 (inactive) and the composite z-score [15] was 0.408 and 0.827. The composite z-score [16] was 0.933 and 0.452, the composite z-score [17] was 0.473 and 0.427 and the composite z-score [18] was 0.645 and 0.82. For the same compound, the composite z-score [19] was 0.415 and 0.942 and the composite z-score [20] was -0.338 and 0.137.

For `COc1ccc(COC(=O)NN=C2C[C@@H](O)[C@@H](O)[C@@H]3[C@@H]4C(=O)N(C(C)(C)C)C(=O)[C@@H]4CC[C@H]23)cc1`, the composite z-score [1] was 1.28, the z-score [2] was -1.76 (inactive) and the z-score [3] was -1.05 (inactive). The z-score [4] was -0.715 (inactive), the composite z-score [5] was 2.14 and the z-score [6] was -0.0531 (inactive). The composite z-score [7] was -0.277, the composite z-score [8] was 0.468 and the composite z-score [9] was 0.469. It also gave a composite z-score [10] of -0.132, a composite z-score [11] of 0.871 and a composite z-score [12] of -0.325. The composite z-score [13] was -0.25, the z-score [14] was -0.544 (inactive) and the composite z-score [15] was 0.589. It also gave a composite z-score [16] of 0.241, a composite z-score [17] of -0.0313 and a composite z-score [18] of 0.121. For the same compound, the composite z-score [19] was -0.116 and the composite z-score [20] was -0.786.

For `O=c1n(-c2ccccc2)c(=O)n2n1CC[C@@H]1C(=NOC[C@@H](O)COCc3ccco3)[C@H]3O[C@H]3[C@@H](O)[C@@H]12`, the composite z-score [1] was 1.23 and -0.267, the z-score [2] was -0.188 (inactive) and 0.0291 (inactive) and the z-score [3] was -0.7 (inactive) and 0.498 (inactive). The z-score [4] was 0.0488 (inactive) and 0.801 (inactive), the composite z-score [5] was 0.264 and -1.26 and the z-score [6] was -0.517 (inactive) and 0.0684 (inactive). For the same compound, the composite z-score [7] was -0.107 and -0.0797, the composite z-score [8] was 1.06 and 0.325 and the composite z-score [9] was 0.827 and -0.585. The composite z-score [10] was -0.139 and -0.0512, the composite z-score [11] was 0.981 and 1.38 and the composite z-score [12] was -0.418 and -0.503. For the same compound, the composite z-score [13] was -0.929 and -0.662, the z-score [14] was -1.51 (inactive) and 0.0711 (inactive) and the composite z-score [15] was 0.526 and -0.556. The composite z-score [16] was 0.605 and -0.449, the composite z-score [17] was 0.634 and 0.518 and the composite z-score [18] was 0.973 and 0.426. For the same compound, the composite z-score [19] was 1.24 and 0.48 and the composite z-score [20] was 0.467 and 0.442.
